Experiment [1] deals with Cytochrome P450 3A4 (Homo sapiens) (UniProt P08684). The experiment in a line: qHTS Assay for Inhibitors and Substrates of Cytochrome P450 3A4 (AID 884). Further: nearly all actives have a fitted effect of over 50% in size. Further: potency means the concentration at half of the fitted maximal effect. The following applies: recombinant CYP3A4, Luciferin-PPXE luminescence; series mostly up to 57.1 µM. The procedure, abridged: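 20 nM human CYP3A4 with 25 uM Luciferin-PPXE (at KM) in 200 mM KPO4, preincubated 10 min with compound; NADPH regeneration started a 60 min RT reaction. Luciferin detected by luminescence, normalized to 57 uM ketoconazole as full inhibition.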
A general note: qHTS replaces the single test concentration by a dilution series.

Experiment [2] has as its target Thyrotropin-releasing hormone receptor (Homo sapiens) (UniProt P34981). The experiment in a line: qHTS for Small Molecule Agonists and Allosteric Enhancers of Human TRH Receptor: Validation Screen for Agonists (AID 493127;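 active means calcium activation more than 3 SD above the typical response in the agonist read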; further: 0% is about no effect). The conditions noted are these: TRH receptor agonist cell assay; at 2 µM; stronger effect = higher value. The procedure, abridged:
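TRHR cells loaded with fluo-8 calcium dye; FDSS kinetic fluorescence (Ex 480/Em 530) read at 1 s/cycle after 23 nL compound addition. Agonist-mode calcium response recorded before the 10 nM TRH (EC20) addition.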

In another experiment the test system is CP203. The experiment in a line: qHTS profiling for inhibitors of Plasmodium falciparum proliferation (AID 504749).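 Further: 0% = DMSO vehicle and full inhibition = artemisinin control; nearly all actives have a fitted effect of over 60% in size.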 The conditions noted are these: P. falciparum in erythrocytes, SYBR Green DNA, 72 h; series mostly up to 28.7 µM. The method in brief:
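P. falciparum-infected erythrocytes (0.3% parasitemia, 2.5% hematocrit) incubated with compound 72 h at 37 C, 5% CO2. Parasite DNA detected by SYBR Green after lysis, overnight at room temperature; normalised to 0.29 uM artemisinin and DMSO.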

Experiment [3] is described as follows: qHTS drug screen for cell cycle checkpoint inhibitors in PARPi-resistant BRCA-mutant ovarian cancer cell lines. (AID 1963452; calls by dose curve; further: potency means the concentration at half of the fitted maximal effect). The conditions noted are these: PEO1/OlaR viability, CellTiter-Glo luminescence, 96 h; for Z-AUC: stronger effect = lower value. The method in brief:
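PEO1, PEO4 and PEO1/OlaR ovarian cancer cells, 600 per well, exposed 96 h at 37C to a dilution series. Viability read by CellTiter-Glo luminescence, normalized to DMSO and empty wells; activity summarized as Z-AUC.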

Experiment [4] in a line: Cytometric Cell-Based qHTS for Inhibitors of the mTORC1 Signaling Pathway in MEF (Tsc2-/-, p53-/-) Cells (AID 2660).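 Further: percent of cells above a phospho-rpS6 to PI ratio cutoff in each well; plate controls were DMSO for no effect and rapamycin for full effect.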 The following applies: mTORC1 pathway cytometry; series mostly up to 38.3 µM. The procedure, abridged: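 Tsc2-/-, p53-/- MEFs (empty vector) exposed to compound 24 h at 37 C, fixed, stained with Alexa-488 anti-phospho-rpS6 Ser235/236 and propidium iodide. Acumen laser scanning; phospho-S6/PI ratio thresholded against 7.5 nM rapamycin, reported as % positive cells.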

Experiment [5] can be described thus: High Content Imaging Cell-Based qHTS for Inhibitors of the mTORC1 Signaling Pathway in MEF (Tsc2-/-, p53-/-) Cells (AID 2666). The conditions noted are these: series mostly up to 38.3 µM. The method in brief: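 Phospho-rpS6 (Ser235/236) immunofluorescence, normalized and scored as % positive cells using rapamycin and DMSO controls, was read in empty-vector Tsc2-/-, p53-/- MEFs after 24 h compound exposure at 37 C; propidium iodide counted cells.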

Experiment [6] in a line: High Content Imaging Cell-Based qHTS for Inhibitors of the mTORC1 Signaling Pathway in MEF Cells (AID 2667).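 Further: Tsc2-/- p53-/- MEFs stably re-expressing wild-type Tsc2 exposed 24 h; plate controls were DMSO wells for no effect and rapamycin control wells for full effect.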 The following applies: series mostly up to 38.3 µM. The method in brief: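 WT MEFs (Tsc2-/-, p53-/- re-expressing Tsc2), in DMEM + 10% FBS, were treated with compound for 24 h at 37 C. Cells were then fixed and stained for phospho-rpS6 Ser235/236 with propidium iodide as cell count. Values are % positive cells, with thresholds set against rapamycin-treated cells.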

A short description of experiment [7]: Cytometry Cell-Based qHTS for Inhibitors of the mTORC1 Signaling Pathway in MEF cells (AID 2668).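 Further: Tsc2-/- p53-/- mouse embryonic fibroblasts stably re-expressing wild-type Tsc2; percent cells positive for phospho-rpS6 Ser235/236 relative to propidium iodide stain; plate controls were DMSO wells for no effect and 7.5 nM rapamycin control wells for full effect.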 The conditions noted are these: mTORC1 pathway readout; series mostly up to 38.3 µM. The procedure, abridged: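 Read-out: phospho-rpS6 Ser235/236 immunofluorescence normalized to propidium iodide intensity, scored as % active cells against a rapamycin (7.5 nM) threshold. Cells: Tsc2-/-, p53-/- MEFs stably expressing WT Tsc2, compound-treated 24 hrs at 37 degree Celsius.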

For experiment [8], the target named is Ubiquitin carboxyl-terminal hydrolase 2 (Homo sapiens) (UniProt O75604). The experiment in a line: qHTS Validation Assay for Inhibitors of Ubiquitin-specific Protease USP2a Using CHOP2 as the Reporter (AID 463106).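 Further: plate controls were DMSO for no effect and full inhibition by NEM for full effect.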 The following applies: USP2a cleavage of CHOP2 reporter, enzymatic; series mostly up to 38.3 µM. The procedure, abridged: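 USP2 core (10 nM final) was preincubated with compound 30 min at RT in pH 8.0 Tris/CaCl2/beta-ME/CHAPS buffer. Ub-CHOP2 and reporter substrate (25 nM final each) were then added, with fluorescence (Ex 485/Em 531) read after 60 min. Data were normalized to NEM full inhibition and fitted to concentration-response curves.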

For experiment [9], the target named is DNA polymerase III PolC-type (Bacillus subtilis (strain 168)) (UniProt P13267). The experiment in a line: qHTS Validation Assay for the Inhibitors of DNA Replication in Gram-Positive Bacteria (AID 485295).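 Further: reconstituted holoenzyme with PolC plus beta clamp SSB and primase; PicoGreen fluorescence of double-stranded DNA made on primed circular M13 template; 0% = DMSO wells and -100% = EDTA-quenched background wells.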 The conditions noted are these: Gram-positive bacterial DNA replication assay; series mostly up to 57.1 µM. The method in brief: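 PicoGreen fluorescence (ex 480–485/em 535–540 nm) reports dsDNA synthesized on ssM13Gori template with dNTPs/NTPs. Enzyme: holoenzyme rebuilt from purified PolC, beta subunit, SSB and primase. Compound preincubated before substrate addition; RT throughout.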

The target of experiment [10] is Tumor susceptibility gene 101 protein (Homo sapiens) (UniProt Q99816). The experiment in a line: qHTS Validation Assay for Iinhibitors of HIV-1 Budding by Blocking the Interaction of PTAP/TSG101 (AID 485342; calls by dose curve; further: 0% is about no effect). The conditions noted are these: TSG101-PTAP binding, fluorescence polarization, 4-point titration; series mostly up to 115 µM. The procedure, abridged:
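FP read-out: FITC-PTAP peptide, 50 nM final, binding Tsg101 binding domain, 10 uM final; 20 min r.t.; 10 mM HEPES pH 7.5, 0.15 M NaCl, 0.01% Tween 20, 3 mM EDTA, 0.1 mM TCEP.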

Experiment [11] is described as follows: qHTS Validation Assay to Find Inhibitors of Chronic Active B-Cell Receptor Signaling (AID 485345; active means well fitted curve in the direction sought with a large enough effect in the main read-out, with a control signal flat, not every such curve was filed as active;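 further: 0% = untreated basal cells and 100% = 10 µM MG-132 proteasome inhibitor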). The following applies: ABC-DLBCL cells, chronic BCR signaling reporter, CBG luciferase; series mostly up to 46.1 µM. The method in brief:
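TMD8 ABC-DLBCL cells stably carrying doxycycline-inducible IkappaBalpha–green luciferase fusion plus unfused red luciferase; compounds 46 uM to 3 nM, 4 h at 37C with doxycycline. Corrected green/red luminescence ratio normalized to 10 uM MG-132 and basal cell wells; curves fitted.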

Experiment [12] addresses Beta-2 adrenergic receptor (Homo sapiens) (UniProt P07550). The experiment in a line: qHTS validation assay of beta-arrestin-biased ligands of beta2-adrenergic receptor (AID 485366). Further: 0% is about no effect. The conditions noted are these: cell-based beta-arrestin recruitment to ADRB2, qHTS; series mostly up to 46.1 µM. The method in brief:
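Tango cells expressing recombinant beta2-AR and beta-arrestin with tTA-driven luciferase, in DMEM with 1% FBS. Compounds were titrated up to 46 microM for 18 hr at 37 degrees C. Luminescence was read 15 min after substrate; curves were fitted and class-assigned.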

For experiment [13], the target named is ATP-dependent 6-phosphofructokinase (Trypanosoma brucei brucei) (UniProt O15648). The experiment in a line: qHTS Validation Assay to Find Inhibitors of T. brucei phosphofructokinase (AID 485368). The conditions noted are these: T. brucei PFK enzyme assay, qHTS 7-point titration; at 57.5 µM (top of the series). The procedure, abridged: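 Activity was read as ADP production by luminescence (ADP-Glo) after 45 min at room temperature. The enzyme was 1.25nM PFK in 0.1M TEA pH 8.0 with 0.5 mM F6P, 0.1mM ATP and 5 mM MgCl2. Compounds were titrated up to 57 uM and % activity normalized to no-enzyme and full-enzyme controls.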

For experiment [14], the target named is Thioredoxin reductase 1, cytoplasmic (Rattus norvegicus) (UniProt O89049). The experiment in a line: qHTS Assay for Substrates of Mammalian Selenoprotein Thioredoxin Reductase 1 (TrxR1) (AID 488772).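 Further: NADPH fluorescence in the first read after selenite addition and not the 8 min delta; 0% is about no effect; a drop in NADPH fluorescence below the no-compound background marks a TrxR1 substrate.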 The following applies: purified TrxR1, NADPH consumption substrate assay; series mostly up to 57.1 µM. The procedure, abridged:
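Quantitative HTS in Tris-HCl buffer at pH 7.5 with EDTA and Tween-20, using rat TrxR1, 400 uM NADPH and 400 uM selenite (final). A fall in initial NADPH fluorescence relative to background marked substrate behaviour.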

Experiment [15] shares this target. The experiment in a line: qHTS Assay for Inhibitors of Mammalian Selenoprotein Thioredoxin Reductase 1 (TrxR1) (AID 488773).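 Further: drop in NADPH fluorescence over an 8 min run after selenite addition; on the % scale 0 is the no-effect control and ±100 the full control effect; nearly all actives have a fitted effect of over 40% in size.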 The conditions noted are these: purified TrxR1 enzyme activity; series mostly up to 57.1 µM. The procedure, abridged: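 Steps: enzyme (90 nM) plus NADPH (400 uM final), 5 min at ~22 deg C; compound added, 15 min; selenite (400 uM final) added; fluorescence followed for 8 min. Concentration-response curves derived from the normalized delta values.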

The target in experiment [16] is Flap endonuclease 1 (Homo sapiens) (UniProt P39748). The experiment in a line: qHTS Validation Assay for the Inhibitors of Human Flap endonuclease 1 (FEN1) (AID 488816). Further: on the % scale 0 is the no-effect control and ±100 the full control effect. The conditions noted are these: FEN1 nuclease activity, fluorogenic DNA substrate; series mostly up to 57.1 µM. The procedure, abridged:
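Human FEN1 (10 nM) preincubated 15 min at room temperature with compounds, then flap DNA substrate added at 50 nM final. Fluorescence read at 0 and 15 min; concentration-response fitted with four-parameter Hill equation.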

Experiment [17] addresses Chromobox protein homolog 1 (Homo sapiens) (UniProt P83916). The experiment in a line: qHTS Validation Assay for Inhibitors of HP1-beta Chromodomain Interactions with Methylated Histone Tails (AID 488953).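 Further: loss of AlphaScreen luminescence from HP1-beta binding biotinylated H3K9me3 peptide; on the % scale 0 is the no-effect control and ±100 the full control effect; nearly all actives have a fitted effect of over 50% in size.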 The conditions noted are these: HP1-beta chromodomain / methylated histone peptide binding assay; series mostly up to 114 µM. The procedure, abridged:
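HP1-beta (50 nM) preformed 30 min with biotinylated H3(1-18)K9me3 peptide (50 nM) in PBS pH 7.4, 0.01% Tween-20. Compounds added for 30 min at room temperature. Complex disruption read by AlphaScreen with streptavidin donor/nickel chelate acceptor beads (10 ug/mL each).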

The target of experiment [18] is Methanococcus maripaludis chaperonin (MmCpn) (UniProt Q6LX38). The experiment in a line: High-Throughput Screening for Modulators of Cytosolic Chaperonin Activity: MmCpn Primary Screen (AID 488978). Further: 0% is about no effect. The conditions noted are these: Purified MmCpn ATPase activity, ADP HTRF detection, 10 min; series mostly up to 76.9 µM. The procedure, abridged: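 ADP formation read by HTRF Transcreener, 665/590 nm emission after 320 nm excitation. Enzyme: archaeal chaperonin at 50 nM final; substrate ATP 30 uM final; 10 min, 37C, after 5 min compound preincubation at RT.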
In general terms: Time-resolved FRET reads energy transfer from a long-lived donor to a nearby acceptor.

The target of experiment [19] is D(1A) dopamine receptor (Homo sapiens) (UniProt P21728). The experiment in a line: HTS Assay for Allosteric Agonists of the Human D1 Dopamine Receptor: Primary Screen for Agonists (AID 488981). Further: 0% is about no effect. The conditions noted are these: Inducible HEK293 T-REx D1 cells, calcium-flux fluorescence, 180 s kinetic; series mostly up to 41.8 µM. The method in brief: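 Tetracycline-induced HEK293 Trex D1 cells with forced coupling to calcium, loaded with no-wash calcium dye; kinetic fluorescence read 180 s after compound addition for agonism, then a further 180 s after an EC20 dopamine challenge for potentiation.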

The structures appear in SMILES notation. Inconclusive results are not listed. Calls of active or inactive are those of the source. Unless noted, the call rests on the fitted dose curve; in most records, active means well fitted curve in the direction sought with a large enough effect; inconclusive means small, poorly fitted or top-dose-only effect, or another doubt; inactive means no such curve, though single readings can be large; an effect the other way counts as inactive or inconclusive.

Thioredoxin reductase 1, cytoplasmic (Rattus norvegicus), sequence (O89049 whole entry, looked up): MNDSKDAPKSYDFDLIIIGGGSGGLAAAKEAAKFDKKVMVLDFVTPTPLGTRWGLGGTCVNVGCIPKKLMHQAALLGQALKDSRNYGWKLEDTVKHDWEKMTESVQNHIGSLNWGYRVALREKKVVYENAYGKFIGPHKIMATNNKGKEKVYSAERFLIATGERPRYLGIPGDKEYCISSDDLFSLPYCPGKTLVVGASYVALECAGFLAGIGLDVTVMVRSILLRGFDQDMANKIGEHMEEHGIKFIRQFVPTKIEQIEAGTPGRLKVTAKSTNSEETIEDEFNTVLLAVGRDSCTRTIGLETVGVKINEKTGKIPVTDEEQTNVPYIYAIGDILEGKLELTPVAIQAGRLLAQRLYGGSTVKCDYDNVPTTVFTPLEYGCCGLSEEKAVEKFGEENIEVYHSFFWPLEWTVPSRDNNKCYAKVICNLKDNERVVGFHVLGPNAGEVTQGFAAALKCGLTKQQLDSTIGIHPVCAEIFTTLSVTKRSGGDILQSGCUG
Chromobox protein homolog 1 (Homo sapiens), sequence (P83916 whole entry, looked up): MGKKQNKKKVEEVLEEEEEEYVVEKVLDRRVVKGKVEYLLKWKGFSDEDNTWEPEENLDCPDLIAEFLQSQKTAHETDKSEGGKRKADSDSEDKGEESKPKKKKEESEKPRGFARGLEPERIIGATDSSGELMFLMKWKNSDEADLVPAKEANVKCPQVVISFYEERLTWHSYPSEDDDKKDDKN
Ubiquitin carboxyl-terminal hydrolase 2 (Homo sapiens), sequence (O75604 whole entry, looked up): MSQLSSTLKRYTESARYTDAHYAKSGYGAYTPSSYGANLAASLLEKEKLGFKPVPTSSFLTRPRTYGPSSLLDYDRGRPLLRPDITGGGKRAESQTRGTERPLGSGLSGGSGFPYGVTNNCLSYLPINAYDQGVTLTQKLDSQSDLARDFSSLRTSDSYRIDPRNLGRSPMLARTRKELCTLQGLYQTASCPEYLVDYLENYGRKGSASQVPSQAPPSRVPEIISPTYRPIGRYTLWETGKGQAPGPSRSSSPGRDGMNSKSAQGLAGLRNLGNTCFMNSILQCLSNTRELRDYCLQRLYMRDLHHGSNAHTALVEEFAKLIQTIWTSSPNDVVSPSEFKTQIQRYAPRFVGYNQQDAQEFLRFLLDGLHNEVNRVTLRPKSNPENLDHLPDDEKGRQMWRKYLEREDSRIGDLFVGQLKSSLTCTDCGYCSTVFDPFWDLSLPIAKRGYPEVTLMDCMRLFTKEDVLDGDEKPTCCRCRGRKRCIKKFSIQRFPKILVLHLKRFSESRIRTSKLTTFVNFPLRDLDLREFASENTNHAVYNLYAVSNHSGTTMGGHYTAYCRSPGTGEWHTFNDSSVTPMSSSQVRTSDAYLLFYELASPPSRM
Cytochrome P450 3A4 (Homo sapiens), sequence (P08684 whole entry, looked up): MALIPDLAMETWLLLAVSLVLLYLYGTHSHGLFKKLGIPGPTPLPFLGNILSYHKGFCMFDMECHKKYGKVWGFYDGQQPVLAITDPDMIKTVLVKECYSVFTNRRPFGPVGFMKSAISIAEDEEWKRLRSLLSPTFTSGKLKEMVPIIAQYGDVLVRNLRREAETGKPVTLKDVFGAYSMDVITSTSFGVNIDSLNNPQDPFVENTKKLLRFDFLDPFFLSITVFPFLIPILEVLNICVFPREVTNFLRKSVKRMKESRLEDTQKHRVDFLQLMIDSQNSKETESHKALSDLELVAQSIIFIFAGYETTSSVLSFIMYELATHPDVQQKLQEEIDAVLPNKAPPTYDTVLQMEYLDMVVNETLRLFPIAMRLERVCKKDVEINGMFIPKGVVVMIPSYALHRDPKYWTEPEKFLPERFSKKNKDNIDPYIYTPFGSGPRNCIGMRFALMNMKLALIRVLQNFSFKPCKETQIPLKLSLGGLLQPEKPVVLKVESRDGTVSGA
Tumor susceptibility gene 101 protein (Homo sapiens), sequence (Q99816 whole entry, looked up, the tested form may be a part): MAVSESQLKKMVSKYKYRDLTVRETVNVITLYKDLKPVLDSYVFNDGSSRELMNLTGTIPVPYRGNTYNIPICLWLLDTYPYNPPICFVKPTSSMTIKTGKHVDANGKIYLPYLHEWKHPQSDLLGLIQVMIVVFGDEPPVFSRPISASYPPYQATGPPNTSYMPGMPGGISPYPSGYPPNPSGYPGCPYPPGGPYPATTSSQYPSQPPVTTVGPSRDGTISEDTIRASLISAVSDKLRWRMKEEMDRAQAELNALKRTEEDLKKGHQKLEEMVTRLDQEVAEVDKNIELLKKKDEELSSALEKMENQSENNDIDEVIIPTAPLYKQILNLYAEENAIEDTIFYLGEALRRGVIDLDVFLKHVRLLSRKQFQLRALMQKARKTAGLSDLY
ATP-dependent 6-phosphofructokinase (Trypanosoma brucei brucei), sequence (O15648 whole entry, looked up): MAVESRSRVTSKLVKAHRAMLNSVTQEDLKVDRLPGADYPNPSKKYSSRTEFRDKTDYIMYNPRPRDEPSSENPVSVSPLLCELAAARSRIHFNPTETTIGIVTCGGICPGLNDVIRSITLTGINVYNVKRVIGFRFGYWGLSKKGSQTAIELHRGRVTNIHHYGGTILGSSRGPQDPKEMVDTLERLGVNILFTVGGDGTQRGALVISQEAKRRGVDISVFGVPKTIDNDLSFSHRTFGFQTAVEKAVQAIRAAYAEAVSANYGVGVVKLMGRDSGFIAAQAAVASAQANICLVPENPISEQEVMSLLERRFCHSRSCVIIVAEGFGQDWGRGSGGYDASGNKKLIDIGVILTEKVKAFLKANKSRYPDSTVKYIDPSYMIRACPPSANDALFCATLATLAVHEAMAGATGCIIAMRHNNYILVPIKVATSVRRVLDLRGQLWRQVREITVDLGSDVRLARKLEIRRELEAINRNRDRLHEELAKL
Thyrotropin-releasing hormone receptor (Homo sapiens), sequence (P34981 whole entry, looked up): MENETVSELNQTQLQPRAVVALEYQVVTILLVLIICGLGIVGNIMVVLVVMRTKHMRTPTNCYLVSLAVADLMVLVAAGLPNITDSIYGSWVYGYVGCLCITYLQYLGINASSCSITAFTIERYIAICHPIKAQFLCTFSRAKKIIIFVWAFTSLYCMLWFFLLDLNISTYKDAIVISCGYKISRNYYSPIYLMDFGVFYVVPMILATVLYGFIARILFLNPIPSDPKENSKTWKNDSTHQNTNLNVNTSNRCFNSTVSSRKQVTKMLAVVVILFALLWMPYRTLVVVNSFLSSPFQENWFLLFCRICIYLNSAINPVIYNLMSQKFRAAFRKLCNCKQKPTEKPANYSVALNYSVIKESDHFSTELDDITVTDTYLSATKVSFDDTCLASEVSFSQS
D(1A) dopamine receptor (Homo sapiens), sequence (P21728 whole entry, looked up): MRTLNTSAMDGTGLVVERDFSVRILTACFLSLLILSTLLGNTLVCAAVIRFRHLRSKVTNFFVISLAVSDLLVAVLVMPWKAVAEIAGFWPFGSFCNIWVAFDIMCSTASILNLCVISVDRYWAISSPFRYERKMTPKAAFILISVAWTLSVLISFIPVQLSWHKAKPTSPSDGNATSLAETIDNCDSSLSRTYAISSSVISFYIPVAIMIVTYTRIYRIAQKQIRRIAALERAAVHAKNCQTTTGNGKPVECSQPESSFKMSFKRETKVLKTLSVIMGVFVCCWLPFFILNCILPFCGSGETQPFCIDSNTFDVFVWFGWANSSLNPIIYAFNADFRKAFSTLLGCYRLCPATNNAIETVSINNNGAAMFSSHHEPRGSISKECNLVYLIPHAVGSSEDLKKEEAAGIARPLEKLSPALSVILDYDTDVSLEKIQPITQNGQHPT
Flap endonuclease 1 (Homo sapiens), sequence (P39748 whole entry, looked up): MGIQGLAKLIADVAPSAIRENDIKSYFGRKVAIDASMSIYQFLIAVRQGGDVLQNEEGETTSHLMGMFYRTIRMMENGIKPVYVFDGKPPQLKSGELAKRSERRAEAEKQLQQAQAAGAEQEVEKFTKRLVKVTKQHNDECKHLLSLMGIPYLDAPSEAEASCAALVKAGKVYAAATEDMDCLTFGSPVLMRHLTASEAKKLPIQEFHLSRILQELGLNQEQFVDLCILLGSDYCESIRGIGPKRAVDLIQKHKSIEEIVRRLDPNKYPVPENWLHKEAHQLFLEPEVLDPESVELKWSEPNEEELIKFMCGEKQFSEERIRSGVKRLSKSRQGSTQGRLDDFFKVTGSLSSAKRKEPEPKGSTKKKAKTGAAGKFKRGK
Beta-2 adrenergic receptor (Homo sapiens), sequence (P07550 whole entry, looked up): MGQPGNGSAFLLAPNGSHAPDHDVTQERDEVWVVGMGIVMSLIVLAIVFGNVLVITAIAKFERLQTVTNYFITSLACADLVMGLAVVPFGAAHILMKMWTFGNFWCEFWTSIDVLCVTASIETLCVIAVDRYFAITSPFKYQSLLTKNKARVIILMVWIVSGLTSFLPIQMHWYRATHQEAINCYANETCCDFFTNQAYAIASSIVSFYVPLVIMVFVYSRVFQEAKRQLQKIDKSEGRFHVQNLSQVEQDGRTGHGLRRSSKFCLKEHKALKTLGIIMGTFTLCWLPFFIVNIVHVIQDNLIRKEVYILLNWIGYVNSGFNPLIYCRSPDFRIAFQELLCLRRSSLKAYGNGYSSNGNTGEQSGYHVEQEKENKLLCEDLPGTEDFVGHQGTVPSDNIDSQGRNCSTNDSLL
Methanococcus maripaludis chaperonin (MmCpn), sequence (Q6LX38 1-543): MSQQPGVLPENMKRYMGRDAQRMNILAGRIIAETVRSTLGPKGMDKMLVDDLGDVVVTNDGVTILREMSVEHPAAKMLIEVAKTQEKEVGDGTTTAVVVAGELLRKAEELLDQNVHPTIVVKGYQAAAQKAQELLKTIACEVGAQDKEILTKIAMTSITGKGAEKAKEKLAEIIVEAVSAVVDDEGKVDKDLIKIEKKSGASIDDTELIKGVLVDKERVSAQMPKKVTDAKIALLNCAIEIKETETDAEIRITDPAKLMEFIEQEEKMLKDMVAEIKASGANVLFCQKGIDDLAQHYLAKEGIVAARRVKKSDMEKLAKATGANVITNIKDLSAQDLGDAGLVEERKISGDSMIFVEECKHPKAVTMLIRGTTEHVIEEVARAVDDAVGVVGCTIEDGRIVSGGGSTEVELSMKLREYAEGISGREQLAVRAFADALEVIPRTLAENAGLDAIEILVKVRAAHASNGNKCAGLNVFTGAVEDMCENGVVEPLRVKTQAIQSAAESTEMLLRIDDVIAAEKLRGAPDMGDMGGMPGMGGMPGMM

Regarding `CCC1/C=C/C=CCC(C)C(O)[C@@](C)(O)C(=O)C(C)C(O)C(C)C(=O)C(C)C(O)C(C)C=CC(=O)O[C@H]2C(C)C(CC1)O[C@]1(CCC(C)C(CC(C)O)O1)C2C` (stereo partly specified), the Potency in experiment [1] was 7.94 µM (active).

Regarding `COC(=O)C(N)CCCN=C(N)N[N+](=O)[O-]` (stereo unspecified), in experiment [2], the activation is 1.06% (inactive).

As to `CN1CCC23CCCC[C@H]2C1Cc1ccc(O)cc13` (stereo partly specified), in experiment [2], the activation was 0.625% (inactive).

For the compound `CC(C)(O)C1C2OC(=O)C1[C@]1(O)C[C@H]3O[C@]34C(=O)O[C@H]2[C@]14C` (stereo partly specified) (tested in a mixture with another compound), the Potency entry in the experiment on CP203 was “inactive”.

As for `CCCCN1C2CCC1CC(OC(c1ccc(F)cc1)c1ccc(F)cc1)C2` (stereo unspecified), the Potency entry in experiment [1] is “inactive”.

Take `C/C1=C/C[C@@H](/C(C)=C/c2csc(C)n2)OC(=O)C[C@H](O)C(C)(C)C(=O)[C@H](C)[C@@H](O)[C@@H](C)CCC1`: the Potency in experiment [3] is 0.0195 µM (active). In addition, the Z-AUC in experiment [3] (measured here: PEO1 parental Z-AUC) was -2.71; in experiment [3] (measured here: PEO4 Z-AUC), -2.82.

Turning to `C[C@H]1C2Cc3ccc(O)cc3[C@]1(C)CCN2CC1CC1`, the call in experiment [4], in experiment [8], in experiment [9], in [10], in [11] and in experiment [12] was inactive. Moreover, the result in experiment [13], in experiment [14], in experiment [15], in experiment [16], in experiment [18] and in experiment [19] was inactive. Moreover, the Potency result in [5], in [6], in [7] and in experiment [17] was “inactive” throughout.

As for `CC12CCC3C(CCC4=C(O)C(=O)CCC43C)C1CCC2=O` (stereo unspecified), the compound was called inactive in experiment [4], in experiment [8], in experiment [9], in experiment [10], in [11] and in experiment [12]. The compound was called inactive in [13], in experiment [14], in experiment [15], in [16], in experiment [18] and in experiment [19]. The Potency entry in experiment [5], in [6], in [7] and in experiment [17] was “inactive” throughout.

As to `CNC(C)[C@@H](O)c1ccc(O)cc1` (stereo partly specified), the Potency entry with CP203 is “inactive”.

(Values after PubChem BioAssay (NCATS).)
